# Experimental data taken from PMC7862700, “An all-to-all approach to the identification of sequence-specific readers for epigenetic DNA modifications on cytosine”.
# Columns and labels:
# Experiment in all cases: DAPPL (digital affinity profiling via proximity ligation, sequencing); 10 mM Tris-HCl pH 7.5, 50 mM NaCl, 1 mM DTT, 4% glycerol, room temperature, 30 min; GST-TFs on glutathione beads, 16-mer random dsDNA library, 0.1% formaldehyde crosslink after washing; high values mean tight binding
# Conditions in all cases: protein: recombinant; tags: N-terminal GST; dsDNA, one strand shown
# ERF = molecular target: T1, ERF (Homo sapiens, UniProt P50548 1-548)
# T1 sequence: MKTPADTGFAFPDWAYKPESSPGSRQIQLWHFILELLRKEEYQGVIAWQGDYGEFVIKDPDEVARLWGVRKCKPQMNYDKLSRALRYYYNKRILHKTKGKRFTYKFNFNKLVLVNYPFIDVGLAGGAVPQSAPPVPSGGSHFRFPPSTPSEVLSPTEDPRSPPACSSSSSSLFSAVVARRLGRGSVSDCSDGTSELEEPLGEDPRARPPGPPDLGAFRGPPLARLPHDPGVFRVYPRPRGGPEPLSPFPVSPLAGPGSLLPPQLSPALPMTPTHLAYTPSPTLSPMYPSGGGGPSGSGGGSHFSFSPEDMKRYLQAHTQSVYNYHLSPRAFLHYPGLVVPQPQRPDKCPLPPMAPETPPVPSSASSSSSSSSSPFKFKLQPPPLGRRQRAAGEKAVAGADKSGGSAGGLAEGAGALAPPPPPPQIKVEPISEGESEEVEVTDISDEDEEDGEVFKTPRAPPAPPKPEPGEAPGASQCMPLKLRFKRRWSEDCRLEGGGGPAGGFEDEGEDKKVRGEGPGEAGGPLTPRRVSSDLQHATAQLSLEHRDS
# Summary of the method: (§1)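 Each value of binding signal is a hexamer's read frequency for a factor divided by the same hexamer's frequency in the tag-only sample. Barcoded, bead-captured GST fusions of human transcription factors made in yeast were pooled with that sample and incubated with 200 nmole of a random double-stranded 16-mer DNA library in Tris/NaCl/DTT/glycerol buffer at room temperature for 30 min. Washing, 0.1% formaldehyde crosslinking, proximity ligation, PCR and Illumina NextSeq500 sequencing followed.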
# ETV3L = molecular target: T2, ETV3L (Homo sapiens, UniProt Q6ZN32 1-361)
# T2 sequence: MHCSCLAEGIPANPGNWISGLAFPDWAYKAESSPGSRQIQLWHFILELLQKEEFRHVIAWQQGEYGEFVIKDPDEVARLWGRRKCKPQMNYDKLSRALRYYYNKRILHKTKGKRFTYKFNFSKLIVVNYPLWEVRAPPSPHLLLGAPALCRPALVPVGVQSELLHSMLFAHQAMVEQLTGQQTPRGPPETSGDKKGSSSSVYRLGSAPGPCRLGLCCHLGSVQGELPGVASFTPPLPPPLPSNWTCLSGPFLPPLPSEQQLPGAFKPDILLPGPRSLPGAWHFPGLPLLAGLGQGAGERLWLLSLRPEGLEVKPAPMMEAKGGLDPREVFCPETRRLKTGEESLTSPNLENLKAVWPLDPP
# Summary of the method: as §1
# ETS2 = molecular target: T3, ETS2 (Homo sapiens, UniProt P15036 1-469)
# T3 sequence: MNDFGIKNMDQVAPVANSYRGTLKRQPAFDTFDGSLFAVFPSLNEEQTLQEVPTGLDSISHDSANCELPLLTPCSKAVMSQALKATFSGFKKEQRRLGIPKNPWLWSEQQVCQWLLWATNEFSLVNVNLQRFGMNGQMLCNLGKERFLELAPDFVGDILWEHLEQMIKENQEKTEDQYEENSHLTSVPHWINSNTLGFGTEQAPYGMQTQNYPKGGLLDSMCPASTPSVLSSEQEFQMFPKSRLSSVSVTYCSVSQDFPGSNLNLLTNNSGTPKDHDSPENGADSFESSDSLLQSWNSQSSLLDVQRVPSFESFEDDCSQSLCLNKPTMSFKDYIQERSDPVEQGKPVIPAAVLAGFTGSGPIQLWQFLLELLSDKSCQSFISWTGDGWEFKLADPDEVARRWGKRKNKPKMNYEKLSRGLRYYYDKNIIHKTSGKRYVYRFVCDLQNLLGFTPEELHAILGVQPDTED
# Summary of the method: as §1
# SPDEF = molecular target: T4, SPDEF (Homo sapiens, UniProt O95238 1-335)
# T4 sequence: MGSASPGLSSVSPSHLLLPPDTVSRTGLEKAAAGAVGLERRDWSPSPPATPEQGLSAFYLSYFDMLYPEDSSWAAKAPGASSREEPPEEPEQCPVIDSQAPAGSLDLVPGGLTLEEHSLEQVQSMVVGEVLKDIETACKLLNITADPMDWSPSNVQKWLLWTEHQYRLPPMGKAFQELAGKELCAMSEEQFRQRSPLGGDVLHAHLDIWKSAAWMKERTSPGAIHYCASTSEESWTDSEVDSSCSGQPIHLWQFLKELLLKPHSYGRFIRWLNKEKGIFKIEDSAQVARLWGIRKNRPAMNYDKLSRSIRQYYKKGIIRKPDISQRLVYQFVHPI
# Summary of the method: as §1
# ETV7 = molecular target: T5, ETV7 (Homo sapiens, UniProt Q9Y603 1-341)
# T5 sequence: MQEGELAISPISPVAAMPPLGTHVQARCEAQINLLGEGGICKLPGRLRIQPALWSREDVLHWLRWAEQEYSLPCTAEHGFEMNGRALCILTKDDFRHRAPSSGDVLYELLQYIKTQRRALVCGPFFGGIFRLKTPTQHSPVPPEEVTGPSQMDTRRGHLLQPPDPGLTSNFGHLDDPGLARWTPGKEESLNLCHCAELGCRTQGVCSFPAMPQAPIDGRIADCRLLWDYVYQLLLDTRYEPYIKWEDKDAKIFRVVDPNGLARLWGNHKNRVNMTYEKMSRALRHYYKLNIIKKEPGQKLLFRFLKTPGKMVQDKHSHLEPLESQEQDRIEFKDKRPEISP
# Summary of the method: as §1
# ELF5 = molecular target: T6, ELF5 (Homo sapiens, UniProt Q9UKW6-2 1-255)
# T6 sequence: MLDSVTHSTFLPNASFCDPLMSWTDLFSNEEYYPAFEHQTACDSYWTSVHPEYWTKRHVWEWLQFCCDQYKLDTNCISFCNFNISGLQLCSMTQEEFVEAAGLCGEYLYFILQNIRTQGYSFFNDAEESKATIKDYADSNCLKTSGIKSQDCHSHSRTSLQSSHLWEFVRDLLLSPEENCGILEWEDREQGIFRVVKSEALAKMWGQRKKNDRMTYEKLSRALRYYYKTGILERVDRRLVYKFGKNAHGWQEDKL
# Summary of the method: as §1
# ETV3 = molecular target: T7, ETV3 (Homo sapiens, UniProt P41162-2 1-143)
# T7 sequence: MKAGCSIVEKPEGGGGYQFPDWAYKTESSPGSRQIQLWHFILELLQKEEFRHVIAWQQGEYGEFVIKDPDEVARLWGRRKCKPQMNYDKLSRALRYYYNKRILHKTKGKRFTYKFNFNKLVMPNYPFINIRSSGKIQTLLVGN
# Summary of the method: as §1
# ETV6 = ETV6 (Homo sapiens, UniProt P41212 1-452)
# Summary of the method: as §1
# Chain of ETV6 (P41212 whole entry): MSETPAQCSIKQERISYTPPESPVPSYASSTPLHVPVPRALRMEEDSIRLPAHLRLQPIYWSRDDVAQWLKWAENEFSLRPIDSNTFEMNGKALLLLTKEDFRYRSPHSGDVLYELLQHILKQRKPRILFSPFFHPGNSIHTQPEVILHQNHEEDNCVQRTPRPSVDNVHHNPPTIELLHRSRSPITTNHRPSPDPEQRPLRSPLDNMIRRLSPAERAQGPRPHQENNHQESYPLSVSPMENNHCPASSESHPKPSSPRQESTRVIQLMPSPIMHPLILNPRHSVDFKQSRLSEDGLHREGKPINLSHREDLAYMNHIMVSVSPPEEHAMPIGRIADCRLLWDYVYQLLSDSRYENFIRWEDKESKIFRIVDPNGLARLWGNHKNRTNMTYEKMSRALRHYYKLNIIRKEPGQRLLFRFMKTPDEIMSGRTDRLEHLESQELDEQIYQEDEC
sequence,measurement,setting,value
AACATC,binding signal,ERF,"1.43 fold enrichment (6-mer frequency, TF over GST control)"
same,binding signal,ETV3L,"1.41 fold enrichment (6-mer frequency, TF over GST control)"
same,binding signal,ETS2,"1.45 fold enrichment (6-mer frequency, TF over GST control)"
same,binding signal,SPDEF,"1.68 fold enrichment (6-mer frequency, TF over GST control)"
same,binding signal,ETV7,"1.35 fold enrichment (6-mer frequency, TF over GST control)"
same,binding signal,ELF5,"1.64 fold enrichment (6-mer frequency, TF over GST control)"
same,binding signal,ETV3,"1.5 fold enrichment (6-mer frequency, TF over GST control)"
same,binding signal,ETV6,"1.4 fold enrichment (6-mer frequency, TF over GST control)"
AGATCC,binding signal,ERF,"1.08 fold enrichment (6-mer frequency, TF over GST control)"
same,binding signal,ETV3L,"1.13 fold enrichment (6-mer frequency, TF over GST control)"
same,binding signal,ETS2,"1.2 fold enrichment (6-mer frequency, TF over GST control)"
same,binding signal,SPDEF,"2.08 fold enrichment (6-mer frequency, TF over GST control)"
same,binding signal,ETV7,"1.03 fold enrichment (6-mer frequency, TF over GST control)"
same,binding signal,ELF5,"1.22 fold enrichment (6-mer frequency, TF over GST control)"
same,binding signal,ETV3,"1.21 fold enrichment (6-mer frequency, TF over GST control)"
same,binding signal,ETV6,"1.1 fold enrichment (6-mer frequency, TF over GST control)"
ACAATC,binding signal,ERF,"1.2 fold enrichment (6-mer frequency, TF over GST control)"
same,binding signal,ETV3L,"1.14 fold enrichment (6-mer frequency, TF over GST control)"
same,binding signal,ETS2,"1.17 fold enrichment (6-mer frequency, TF over GST control)"
same,binding signal,SPDEF,"1.16 fold enrichment (6-mer frequency, TF over GST control)"
same,binding signal,ETV7,"1.16 fold enrichment (6-mer frequency, TF over GST control)"
same,binding signal,ELF5,"1.19 fold enrichment (6-mer frequency, TF over GST control)"
same,binding signal,ETV3,"1.14 fold enrichment (6-mer frequency, TF over GST control)"
same,binding signal,ETV6,"1.12 fold enrichment (6-mer frequency, TF over GST control)"
GAACTA,binding signal,ERF,"1.25 fold enrichment (6-mer frequency, TF over GST control)"
same,binding signal,ETV3L,"1.27 fold enrichment (6-mer frequency, TF over GST control)"
same,binding signal,ETS2,"1.33 fold enrichment (6-mer frequency, TF over GST control)"
same,binding signal,SPDEF,"1.31 fold enrichment (6-mer frequency, TF over GST control)"
same,binding signal,ETV7,"1.3 fold enrichment (6-mer frequency, TF over GST control)"
same,binding signal,ELF5,"1.36 fold enrichment (6-mer frequency, TF over GST control)"
same,binding signal,ETV3,"1.34 fold enrichment (6-mer frequency, TF over GST control)"
same,binding signal,ETV6,"1.36 fold enrichment (6-mer frequency, TF over GST control)"
AACCTC,binding signal,ERF,"1.26 fold enrichment (6-mer frequency, TF over GST control)"
same,binding signal,ETV3L,"1.24 fold enrichment (6-mer frequency, TF over GST control)"
same,binding signal,ETS2,"1.18 fold enrichment (6-mer frequency, TF over GST control)"
same,binding signal,SPDEF,"1.07 fold enrichment (6-mer frequency, TF over GST control)"
same,binding signal,ETV7,"1.26 fold enrichment (6-mer frequency, TF over GST control)"
same,binding signal,ELF5,"1.17 fold enrichment (6-mer frequency, TF over GST control)"
same,binding signal,ETV3,"1.2 fold enrichment (6-mer frequency, TF over GST control)"
same,binding signal,ETV6,"1.16 fold enrichment (6-mer frequency, TF over GST control)"
ATCCGC,binding signal,ERF,"1.71 fold enrichment (6-mer frequency, TF over GST control)"
same,binding signal,ETV3L,"1.84 fold enrichment (6-mer frequency, TF over GST control)"
same,binding signal,ETS2,"1.89 fold enrichment (6-mer frequency, TF over GST control)"
same,binding signal,SPDEF,"2.36 fold enrichment (6-mer frequency, TF over GST control)"
same,binding signal,ETV7,"1.79 fold enrichment (6-mer frequency, TF over GST control)"
same,binding signal,ELF5,"2.26 fold enrichment (6-mer frequency, TF over GST control)"
same,binding signal,ETV3,"1.92 fold enrichment (6-mer frequency, TF over GST control)"
same,binding signal,ETV6,"1.66 fold enrichment (6-mer frequency, TF over GST control)"
CCGTTC,binding signal,ERF,"1.61 fold enrichment (6-mer frequency, TF over GST control)"
same,binding signal,ETV3L,"1.44 fold enrichment (6-mer frequency, TF over GST control)"
same,binding signal,ETS2,"1.36 fold enrichment (6-mer frequency, TF over GST control)"
same,binding signal,SPDEF,"1.41 fold enrichment (6-mer frequency, TF over GST control)"
same,binding signal,ETV7,"1.32 fold enrichment (6-mer frequency, TF over GST control)"
same,binding signal,ELF5,"1.56 fold enrichment (6-mer frequency, TF over GST control)"
same,binding signal,ETV3,"1.38 fold enrichment (6-mer frequency, TF over GST control)"
same,binding signal,ETV6,"1.37 fold enrichment (6-mer frequency, TF over GST control)"
